From PubChem BioAssay AID750 (Sanford-Burnham Center for Chemical Genomics, 2007)
In all, about 86,000 compounds went through this assay and about 140 (0.16%) were called active. Only a selection was taken, and actives are over-represented in it overall. A number with no mark means an inactive call.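 Rule for the calls: active = activation factor of at least 2 for MT1-MMP transcription at 10 µM; inactive = the rest.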

Test: MT1-MMP promoter reporter activation – cell-based, luciferase luminescence, primary screen (AID 750)
Conditions: HT1080 MT1-MMP promoter luciferase reporter, overnight, at 10 µM, active compounds read high

SMILES	activation factor
CC1(C(=O)NCCc2c[nH]c3ccccc23)C=CC2(CCCCC2)N1C(=O)c1ccccc1 (configuration not stated)	1
O=C(CCc1ccccc1)NCC#CC(O)c1ccc(Br)cc1 (configuration not stated)	1.2
O=C(N/N=C\c1cccc(Br)c1)c1ccccc1-n1cccc1	1.4
C=C(Cl)COC(=O)C1C2C=CC(C2)C1C(=O)O (configuration not stated)	1.1
Cc1ccn(C(CC(=O)c2ccc(Br)cc2)C(=O)O)n1 (configuration not stated)	1.1
OC(CN=c1sc2ccccc2n1CC(O)COc1ccccc1)COc1ccccc1 (configuration not stated)	1.4
COC(=O)C1CCN(CC(N)=O)CC1	1.1
CC(C)CC[n+]1ccn(C2=C([O-])c3ccccc3C(=O)/C2=N\S(=O)(=O)c2ccccc2)c1	0.8
CCOC(=O)C1=C(C)NC(=O)NC1c1ccccc1 (configuration not stated)	1.1
Cc1ccc2c(c1)c1ncnc(N3CCc4ccccc4C3)c1n2C	2 (active)
CC1(C)Cc2cccc(OCC(N)=O)c2O1	1.2
O=P(O)(CP(=O)(c1ccccc1)c1ccccc1)c1ccccc1O	1.2
CCOCN(C(=O)Cn1c(C(C)O)nc2ccccc21)c1c(C)cccc1CC (configuration not stated)	1.2
C=C(C)C(=O)Nc1cccc(C(C)=O)c1	1.3
O=C(NCCSCc1ccccc1)c1ccc(Cl)c(S(=O)(=O)N2CCOCC2)c1	1.1
O=C(Nc1nnc(SCc2c(Cl)cccc2Cl)s1)C1CCCO1 (configuration not stated)	1.2
CCn1c(SCC(=O)Nc2nc(C)cs2)nnc1C(C)NC(=O)c1ccccc1 (configuration not stated)	1.3
CC1(C)N=C(c2ccccn2)C(C)(C)N1O	1
Cc1ccc(CNC(=O)COc2ccc(S(=O)(=O)NC(C)C)cc2)cc1	1.1
CCC(C)NC(=O)C1CCCN(C(=O)NC2CCCCC2)C1 (configuration not stated)	1.2
CC1CCN(C(=O)CN(c2ccc(Oc3ccccc3)cc2)S(C)(=O)=O)CC1	1
C=CCn1c(SCc2c(C)noc2C)nc2sc3c(c2c1=O)CCC(C)C3 (configuration not stated)	0.6
Cn1c(C(=O)OC(C(=O)NC2CCCCC2)c2ccccn2)cc2sccc21 (configuration not stated)	1.2
CS(=O)(=O)N(CC(=O)N1CCN(Cc2ccccc2)CC1)c1ccc2c(c1)OCCO2	0.9
CCCCCCSc1nsc(N)n1	1.4
CCCc1noc2c1/C(=N\O)CCC2	1.1
CCN1CCN(C(=O)c2cc3cc4ccc(OC)cc4nc3s2)CC1	1.3
